Experimental findings from the antibiotic and cytotoxicity screens of Wong et al. (2023) are described below.

In all, about 39,000 compounds went through this assay and about 1,500 (3.8%) were called active. The sample as a whole holds a higher share of actives than the screen did.

For this assay, the system named is HSkMC (human skeletal muscle cells). Put plainly: cytotoxicity call (relative viability < 0.9). The note with it: 10 µM.
With `COc1cccc(OC)c1C(=O)O[C@H]1[C@@H]2OC(=O)[C@H](Cc3cccc(Br)c3)C/C=C/C[C@@H](Cc3cccc(Br)c3)C(=O)O[C@H]2[C@@H](OC)O[C@@H]1CO`, the cytotoxicity call is “inactive”.
For `C[C@H](CO)N1C[C@H](C)[C@@H](CN(C)C(=O)Nc2ccc(C(F)(F)F)cc2)Oc2c(NC(=O)Nc3cccc4ccccc34)cccc2C1=O`, the cytotoxicity call is “active”.
The value for `C[C@H]1CN([C@@H](C)CO)C(=O)c2cc(NC(=O)Cc3ccccc3)ccc2O[C@@H]1CN(C)S(=O)(=O)c1ccccc1` was “inactive”; that for `C[C@@H]1CN([C@H](C)CO)C(=O)CCCn2cc(nn2)CO[C@@H]1CN(C)S(=O)(=O)c1ccc2ccccc2c1` was “inactive”.
As for `Cc1noc(C)c1S(=O)(=O)Nc1cccc2c1O[C@@H](CN(C)S(=O)(=O)c1ccc(Cl)cc1)[C@@H](C)CN([C@H](C)CO)C2=O`, the cytotoxicity call was “inactive”.
As to `COCC(=O)N(C)C[C@H]1Oc2cc(C#Cc3cccnc3)ccc2S(=O)(=O)N([C@H](C)CO)C[C@@H]1C`, the cytotoxicity call is “inactive”.
Then `C[C@@H]1CN([C@@H](C)CO)C(=O)c2cccc(NC(=O)Nc3cccc4ccccc34)c2O[C@@H]1CN(C)S(=O)(=O)c1ccc(Cl)cc1`, with “inactive”.
Then `C[C@@H]1CN([C@@H](C)CO)C(=O)c2cc(C#CC3(O)CCCC3)cnc2O[C@@H]1CN(C)C(=O)CN(C)C`, with “inactive”; and `COc1ccc(-c2coc3cc(O)cc(OC)c3c2=O)cc1`, with “inactive”; and `COc1ccc(S(=O)(=O)Nc2ccc3c(c2)CC(=O)N([C@H](C)CO)C[C@@H](C)[C@H](CN(C)Cc2ccncc2)O3)cc1`, with “inactive”.
For the compound `Cc1noc(C)c1S(=O)(=O)Nc1ccc2c(c1)CC(=O)N([C@@H](C)CO)C[C@H](C)[C@H](CN(C)S(C)(=O)=O)O2`, the cytotoxicity call was “inactive”.
The value for `CC(C)NC(=O)N1Cc2cc(C(=O)NC3CCCCC3)nc(-c3cccc(-c4cccnc4)c3)c2[C@@H]1CCO` was “inactive”; that for `c1ccc(Nc2ncnc3cc(-c4ccccc4)sc23)cc1` was “inactive”.
Then `CCC(=O)Nc1ccc2c(c1)C(=O)N(C)C[C@H](OC)[C@@H](C)CN(C(=O)CN1CCOCC1)[C@H](C)CO2`, with “inactive”; and `C[C@@H]1CN([C@H](C)CO)C(=O)c2cc(C#Cc3ccccc3F)cnc2O[C@@H]1CN(C)C(=O)Cc1ccncc1`, with “inactive”.
The value for `C[C@@H]1CN([C@H](C)CO)C(=O)c2cccc(NS(=O)(=O)c3cccs3)c2O[C@H]1CN(C)C(=O)Nc1cccc2ccccc12` was “active”; that for `C[C@H]1CN([C@@H](C)CO)C(=O)c2c(c3ccccc3n2C)-c2ccccc2CO[C@@H]1CN(C)S(=O)(=O)c1ccc(Cl)cc1` was “inactive”.
With `C[C@@H]1CCCCO[C@H](CN(C)Cc2ccncc2)[C@@H](C)CN([C@@H](C)CO)C(=O)c2cc(NC(=O)Nc3ccccc3)ccc2O1`, the cytotoxicity call was “inactive”.
Regarding `COc1ccc(S(=O)(=O)Nc2ccc3c(c2)CC(=O)N([C@@H](C)CO)C[C@H](C)[C@@H](CN(C)Cc2ccc(Cl)c(Cl)c2)O3)cc1`, the cytotoxicity call is “inactive”.
The value for `C=CC[C@H](CC(=O)N(CCO)Cc1ccccc1)C(=O)N[C@@H](COC(=O)[C@@H](CC=C)Cc1ccc(F)cc1)Cc1c[nH]c2ccccc12` was “active”; that for `C[C@H](CO)N1C[C@H](C)[C@@H](CN(C)Cc2ccccc2C(F)(F)F)OCc2ccccc2-c2c(n(C)c3ccccc23)C1=O` was “active”; that for `C[C@H]1CCCCO[C@H](CN(C)C(=O)Nc2ccc(C(F)(F)F)cc2)[C@@H](C)CN([C@@H](C)CO)C(=O)c2cc(NS(=O)(=O)c3ccccc3)ccc2O1` was “active”.
The value for `COc1ccc2occ(C(C)=O)c2c1` was “inactive”; that for `NCC[C@@H]1CC[C@@H](NC(=O)c2ccccc2F)[C@@H](CO)O1` was “inactive”.
Then `O=C(O)c1ccoc1`, with “inactive”; and `C[C@@H]1CN([C@H](C)CO)S(=O)(=O)c2ccc(-c3cncnc3)cc2O[C@@H]1CN(C)C(=O)C1CCCCC1`, with “inactive”.
`CC(=O)N[C@@H](Cc1ccccc1)C(=O)O`: the cytotoxicity call was “inactive”.
Consider `C[C@@H]1CN([C@H](C)CO)C(=O)c2ccccc2-c2ccccc2CO[C@@H]1CN(C)Cc1ccc(Oc2ccccc2)cc1`, for which the cytotoxicity call was “inactive”.
Then `Cc1noc(C)c1NC(=O)Nc1ccc2c(c1)CC(=O)N([C@@H](C)CO)C[C@H](C)[C@H](CN(C)S(=O)(=O)c1cccs1)O2`, with “inactive”.
In the case of `C[C@@H]1CCCCO[C@@H](CN(C)CC2CC2)[C@@H](C)CN([C@H](C)CO)C(=O)c2cc(NC(=O)Nc3ccc(C(F)(F)F)cc3)ccc2O1`, the cytotoxicity call is “inactive”.
Then `Cc1noc(C)c1S(=O)(=O)N(C)C[C@H]1Oc2ccc(NS(=O)(=O)c3ccccc3)cc2C(=O)N([C@@H](C)CO)C[C@H]1C`, with “inactive”.
The value for `C[C@@H]1CCCCO[C@@H](CN(C)Cc2ccc(C(=O)Nc3ccccc3N)cc2)[C@@H](C)CN([C@H](C)CO)C(=O)c2cc(NC(=O)Nc3ccc(C(F)(F)F)cc3)ccc2O1` was “active”.
The value for `COc1cc([C@@H]2c3cc4c(cc3[C@@H](O[C@@H]3O[C@@H]5CO[C@@H](C)O[C@H]5[C@H](O)[C@H]3O)[C@H]3COC(=O)[C@H]23)OCO4)cc(OC)c1O` was “active”.
`Cc1noc(C)c1S(=O)(=O)Nc1ccc2c(c1)C(=O)N([C@@H](C)CO)C[C@H](C)[C@H](CN(C)C(=O)Nc1ccccc1)O2`: the cytotoxicity call is “inactive”.
Turning to `C[C@H](CO)N1C[C@H](C)[C@H](CN(C)S(=O)(=O)c2ccc(Cl)cc2)OCCCC[C@H](C)Oc2ccc(NC(=O)c3ccncc3)cc2C1=O`, the cytotoxicity call is “inactive”.
Then `CC1(C)CN(C(=O)Cn2nccn2)C[C@]1(C)O`, with “inactive”; and `C[C@H](CO)N1C[C@H](C)[C@H](CN(C)Cc2ccc(Oc3ccccc3)cc2)Oc2ccc(NC(=O)Nc3ccc(F)cc3)cc2C1=O`, with “active”.
The value for `C=CCC[C@H](Cc1ccc(F)cc1)C(=O)OC[C@@H]1CCCN1C(=O)[C@@H](CC=C)CC(=O)N(CCO)Cc1ccccc1` was “active”; that for `COc1ccc(S(=O)(=O)Nc2ccc3c(c2)C(=O)N([C@H](C)CO)C[C@@H](C)[C@@H](CN(C)Cc2ccc(C(F)(F)F)cc2)OCCCC[C@H](C)O3)cc1` was “inactive”.
The value for `Cc1ccccc1S(=O)(=O)N1C[C@@H](O)COC[C@H]2O[C@H](CC(=O)N3CCOCC3)CC[C@@H]21` was “inactive”.
As to `Cc1noc(C)c1NC(=O)Nc1ccc2c(c1)CC(=O)N([C@@H](C)CO)C[C@@H](C)[C@@H](CN(C)Cc1ccc(Oc3ccccc3)cc1)O2`, the cytotoxicity call is “inactive”.
Then `COCC#Cc1cnc2c(c1)C(=O)N([C@@H](C)CO)C[C@@H](C)[C@H](CN(C)C(=O)c1cnccn1)O2`, with “inactive”.
